Assay results from PubChem BioAssay (EPA / NIEHS).
Results filed as inconclusive are left out. Activity calls are given as the source filed them. The calls were made as follows, unless noted: active = hit-call score of the fitted dose curve at least 0.9, where 1 is the maximum; inactive = score below 0.9.

Columns and labels:
[1] = ATG_CRE_CIS: Attagene CIS-FACTORIAL HepG2 Assay for human cAMP Responsive Element (CRE) binding protein 3 (AID 2282926); conditions: HepG2 CRE cis-reporter, Attagene multiplexed mRNA; actives raise or lower the signal
In short: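 HepG2 cells transiently transfected with cis-element-driven multiple reporter transcription units; CRE reporter mRNA measured 24 h after dosing by RT-PCR, 6-FAM labelling, HpaI digestion and capillary electrophoresis. Bidirectional fit versus DMSO baseline.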

[2] = ATG_DR4_LXR_CIS: Attagene CIS-FACTORIAL HepG2 Assay for human Liver X Receptor (LXR), DR4 submotif (AID 2282929); conditions: HepG2 Attagene DR4 cis-reporter, mRNA transcription; actives raise or lower the signal
In short: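 The endpoint is DR4-element-driven reporter transcripts after 24 h chemical exposure of transfected HepG2 cells. These were measured via RT-PCR and capillary electrophoresis, and gain or loss of signal was fitted relative to DMSO controls.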

[3] = ATG_AP_1_CIS: Attagene CIS-FACTORIAL HepG2 Assay for human Activator Protein 1 (AP-1) (AID 2282931); conditions: HepG2 Attagene cis-factorial AP-1 reporter mRNA; actives raise or lower the signal
In short: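 Readout is reporter transcript level from endogenous transcription factor activity, quantified by RT-PCR with fluorescent primer extension and capillary electrophoresis. Transiently transfected HepG2 cells, 24 h exposure. Curves fitted both directions versus DMSO.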

[4] = ATG_AP_2_CIS: Attagene CIS-FACTORIAL HepG2 Assay for human Activator Protein 2 (AP-2) (AID 2282932); conditions: HepG2 AP-2 cis-reporter, Attagene transcription factor profiling; actives raise or lower the signal
In short: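 Step one: transient transfection of HepG2 with reporter transcription units. Step two: 24 h chemical exposure. Step three: RNA extraction, RT-PCR, labelled fragment analysis by capillary electrophoresis; DMSO serves as baseline.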

[5] = target: Transcription factor E2F1 (Homo sapiens) (UniProt Q01094); experiment: ATG_E2F_CIS: Attagene CIS-FACTORIAL HepG2 Assay for human E2F Transcription Factor 1 (AID 2282935); conditions: HepG2 Attagene cis-reporter, E2F reporter RNA transcripts; actives raise or lower the signal
In short: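 Total RNA from 24 h-treated, reporter-transfected HepG2 cells undergoes DNase I treatment, oligo(dT) reverse transcription, PCR and 6-FAM primer extension before capillary electrophoresis.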

[6] = ATG_M_61_CIS: Attagene CIS-FACTORIAL HepG2 Assay for M61 Transcription Factor (Internal Marker) (AID 2282937); conditions: HepG2 Attagene CIS-FACTORIAL M61 internal marker reporter; actives raise or lower the signal
In short: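 Readout is reporter mRNA by RT-PCR, fluorescent primer extension and capillary electrophoresis, with gain or loss fitted relative to DMSO. Transfected HepG2 cells carrying endogenous-TF-driven cis reporters were exposed to chemicals for 24 hours.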

[7] = ATG_EGR_CIS: Attagene CIS-FACTORIAL HepG2 Assay for human Early Growth Response 1 (EGR1) (AID 2282938); conditions: HepG2 Attagene CIS-FACTORIAL EGR reporter mRNA; actives raise or lower the signal
In short: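 After 24 h compound exposure, RNA from reporter-transfected HepG2 cells was reverse-transcribed, PCR-amplified, fluorescently labelled and resolved by capillary electrophoresis. EGR1 reporter transcript changes, up or down, were fitted against DMSO, reflecting endogenous transcription-factor activity.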

[8] = ATG_M_19_CIS: Attagene CIS-FACTORIAL HepG2 Assay for M19 Transcription Factor (Internal Marker) (AID 2282939); conditions: HepG2 Attagene CIS-FACTORIAL M19 internal marker reporter; actives raise or lower the signal
In short: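 Background-control endpoint from a multiplexed HepG2 reporter panel. Cells carrying cis-regulated reporter constructs are treated 24 h, then reporter transcripts are amplified, fluorescently labelled and sized by capillary electrophoresis. DMSO defines baseline.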

[9] = ATG_Ets_CIS: Attagene CIS-FACTORIAL HepG2 Assay for human Erythroblast Transformation Specific (ETS) (AID 2282941); conditions: HepG2 ETS cis-reporter transcription, actives raise or lower the signal
In short: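 HepG2 cells transiently transfected with cis-promoter reporter transcription units were dosed for 24 h; reporter mRNA was measured by RT-PCR, 6-FAM primer extension, HpaI digestion and capillary electrophoresis, with bidirectional fitting against DMSO baseline.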

[10] = target: Hepatocyte nuclear factor 3-beta (Homo sapiens) (UniProt Q9Y261); experiment: ATG_FoxA2_CIS: Attagene CIS-FACTORIAL HepG2 Assay for human Forkhead box A2 (FOXA2) (AID 2282942); conditions: HepG2 cis-reporter transcription factor activity, 24 h; actives raise or lower the signal
In short: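 Endogenous transcription factor activity is captured via cis-element-driven reporter transcripts in transfected HepG2. Total RNA taken at 24 h post-dosing; labelled RT-PCR products resolved by capillary electrophoresis. Gain or loss fitted versus DMSO.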

[11] = ATG_GATA_CIS: Attagene CIS-FACTORIAL HepG2 Assay for human GATA Binding Protein (AID 2282944); conditions: HepG2 GATA cis-element reporter, Attagene multiplex mRNA; actives raise or lower the signal
In short: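 Endogenous transcription factor activity was captured through cis-promoter-driven reporters in transfected HepG2 cells. After 24 h exposure, reporter transcripts were quantified by RT-PCR with fluorescent capillary electrophoresis, and responses fitted both directions against DMSO.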

[12] = ATG_GLI_CIS: Attagene CIS-FACTORIAL HepG2 Assay for human Zinc Finger Protein GLI1 (AID 2282945); conditions: HepG2, Attagene cis-factorial reporter mRNA, GLI element; actives raise or lower the signal
In short: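 Bidirectional curve fits relative to DMSO, using reporter mRNA levels from RT-PCR plus capillary electrophoresis. Cells were HepG2 transiently carrying cis-regulated reporter constructs, harvested 24 h after dosing.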

[13] = ATG_ISRE_CIS: Attagene CIS-FACTORIAL HepG2 Assay for human Interferon Regulatory Factor 1 (IRF1) binding to an Interferon-Stimulated Response Element (ISRE) (AID 2282948); conditions: HepG2 ISRE cis-reporter (Attagene), mRNA transcription readout; actives raise or lower the signal
In short: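 HepG2 cells transiently transfected with multiplexed cis-promoter reporter units; after 24 h compound exposure, reporter mRNA quantified by RT-PCR, FAM labelling, HpaI digestion and capillary electrophoresis. Bidirectional fit versus DMSO baseline.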

[14] = ATG_M_32_CIS: Attagene CIS-FACTORIAL HepG2 Assay for M32 Transcription Factor (Internal Marker) (AID 2282949); conditions: HepG2 Attagene cis-factorial M32 reporter, mRNA; actives raise or lower the signal;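 also: background control marker of the multiplexed CIS panel rather than a real target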
In short: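 Internal background marker read-out: RT-PCR/capillary electrophoresis fluorescence of reporter transcripts from transiently transfected HepG2 cells after 24 h chemical exposure. Activity fitted bidirectionally relative to DMSO negative control.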

[15] = ATG_M_06_CIS: Attagene CIS-FACTORIAL HepG2 Assay for M06 Transcription Factor (Internal Marker) (AID 2282950); conditions: HepG2 Attagene CIS-FACTORIAL M06 internal marker reporter; actives raise or lower the signal
In short: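 Steps: transfect HepG2 with multiplexed cis-element reporter constructs; dose chemical 24 h; extract RNA with DNase treatment; reverse-transcribe, PCR-amplify, 6-FAM label, HpaI digest; separate fragments by capillary electrophoresis. Activity fitted both directions versus DMSO.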

[16] = ATG_MRE_CIS: Attagene CIS-FACTORIAL HepG2 Assay for human Metal Responsive Element (MRE) (AID 2282954); conditions: HepG2 MRE cis-reporter transcription, Attagene multiplex; actives raise or lower the signal
In short: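 After a 24 h chemical exposure, transiently transfected HepG2 cells yield RNA whose reporter sequences are amplified, FAM-labelled and sized by capillary electrophoresis. Curves are fitted bidirectionally relative to DMSO.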

[17] = target: Paired box protein Pax-6 (Homo sapiens) (UniProt P26367); experiment: ATG_Pax6_CIS: Attagene CIS-FACTORIAL HepG2 Assay for human Paired Box 6 (PAX6) (AID 2282956); conditions: HepG2 CIS-FACTORIAL PAX6 reporter transcription, RNA readout; actives raise or lower the signal
In short: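 HepG2 cells transiently transfected with multiplexed cis-promoter reporter units (endogenous TF activity) were dosed for 24 h. Reporter mRNA was quantified by RT-PCR, 6-FAM labeling, HpaI digestion and capillary electrophoresis; bidirectional fitting versus DMSO baseline.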

[18] = ATG_PXRE_CIS: Attagene CIS-FACTORIAL HepG2 Assay for human Pregnane X Receptor Element (PXRE) (AID 2282957); conditions: HepG2 Attagene CIS-FACTORIAL PXRE reporter, mRNA; actives raise or lower the signal
In short: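 HepG2 cells transiently transfected with cis-element-driven multiplexed reporter units; after 24 h chemical exposure, reporter mRNA measured by RT-PCR, 6-FAM labelling, HpaI digestion and capillary electrophoresis. Bidirectional fitting relative to DMSO.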

[19] = target: Transcription factor Sp1 (Homo sapiens) (UniProt P08047); experiment: ATG_Sp1_CIS: Attagene CIS-FACTORIAL HepG2 Assay for human Specificity Protein 1 (Sp1) (AID 2282961); conditions: HepG2 Sp1 cis-reporter transcription, actives raise or lower the signal
In short: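 Read-out is reporter transcript level, measured by RT-PCR and fluorescent capillary electrophoresis after 24 h chemical treatment. System: transiently transfected HepG2 cells reporting endogenous transcription factor activity; gain or loss fitted against DMSO baseline.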

[20] = target: Androgen receptor (Homo sapiens) (UniProt P10275); experiment: ATG_AR_TRANS: Attagene TRANS-FACTORIAL HepG2 Assay for human Androgen Receptor (AR) (AID 2282973; active = hit-call score of the fitted dose curve at least 0.9, where 1 is the maximum); conditions: HepG2 Attagene TRANS-FACTORIAL AR reporter transcription
In short: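 HepG2 cells transiently transfected with AR-Gal4 chimera and GAL4-UAS reporter units; chemical exposure 24 h. Reporter mRNA quantified by RT-PCR with fluorescent labelling and capillary electrophoresis; gain-of-signal fitted against DMSO.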

Measured: AC50

Transcription factor Sp1 (Homo sapiens), sequence (P08047 whole entry, looked up): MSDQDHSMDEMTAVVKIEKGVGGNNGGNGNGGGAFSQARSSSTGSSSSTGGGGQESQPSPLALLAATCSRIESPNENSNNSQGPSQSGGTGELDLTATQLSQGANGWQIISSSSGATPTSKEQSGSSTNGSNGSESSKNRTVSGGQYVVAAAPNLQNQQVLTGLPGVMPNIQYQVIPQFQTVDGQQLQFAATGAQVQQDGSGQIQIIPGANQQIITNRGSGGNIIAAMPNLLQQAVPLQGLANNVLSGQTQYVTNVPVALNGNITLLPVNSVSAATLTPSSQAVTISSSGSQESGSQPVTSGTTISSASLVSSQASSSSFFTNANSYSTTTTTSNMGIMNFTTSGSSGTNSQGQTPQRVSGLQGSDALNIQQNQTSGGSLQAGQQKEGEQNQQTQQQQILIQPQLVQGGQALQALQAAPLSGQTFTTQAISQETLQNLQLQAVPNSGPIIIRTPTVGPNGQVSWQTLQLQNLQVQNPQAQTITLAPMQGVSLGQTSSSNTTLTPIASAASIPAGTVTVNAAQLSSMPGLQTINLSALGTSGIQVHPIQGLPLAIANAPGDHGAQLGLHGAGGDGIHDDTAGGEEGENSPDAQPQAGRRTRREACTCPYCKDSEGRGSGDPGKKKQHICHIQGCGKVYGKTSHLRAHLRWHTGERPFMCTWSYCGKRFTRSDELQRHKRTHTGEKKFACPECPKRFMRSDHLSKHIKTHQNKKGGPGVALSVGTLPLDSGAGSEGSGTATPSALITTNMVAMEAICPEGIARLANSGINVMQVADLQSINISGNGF
Paired box protein Pax-6 (Homo sapiens), sequence (P26367 whole entry, looked up): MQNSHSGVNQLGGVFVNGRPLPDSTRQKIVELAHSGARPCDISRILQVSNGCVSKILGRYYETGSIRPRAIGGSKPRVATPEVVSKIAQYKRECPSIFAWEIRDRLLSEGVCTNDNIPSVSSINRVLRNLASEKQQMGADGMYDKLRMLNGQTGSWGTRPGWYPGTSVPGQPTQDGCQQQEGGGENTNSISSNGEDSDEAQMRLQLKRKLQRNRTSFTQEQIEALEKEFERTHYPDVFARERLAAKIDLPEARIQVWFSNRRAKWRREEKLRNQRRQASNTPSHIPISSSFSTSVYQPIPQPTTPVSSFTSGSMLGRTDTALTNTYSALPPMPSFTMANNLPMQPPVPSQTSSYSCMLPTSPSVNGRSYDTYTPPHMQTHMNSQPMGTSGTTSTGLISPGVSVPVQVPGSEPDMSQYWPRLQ
Hepatocyte nuclear factor 3-beta (Homo sapiens), sequence (Q9Y261 whole entry, looked up): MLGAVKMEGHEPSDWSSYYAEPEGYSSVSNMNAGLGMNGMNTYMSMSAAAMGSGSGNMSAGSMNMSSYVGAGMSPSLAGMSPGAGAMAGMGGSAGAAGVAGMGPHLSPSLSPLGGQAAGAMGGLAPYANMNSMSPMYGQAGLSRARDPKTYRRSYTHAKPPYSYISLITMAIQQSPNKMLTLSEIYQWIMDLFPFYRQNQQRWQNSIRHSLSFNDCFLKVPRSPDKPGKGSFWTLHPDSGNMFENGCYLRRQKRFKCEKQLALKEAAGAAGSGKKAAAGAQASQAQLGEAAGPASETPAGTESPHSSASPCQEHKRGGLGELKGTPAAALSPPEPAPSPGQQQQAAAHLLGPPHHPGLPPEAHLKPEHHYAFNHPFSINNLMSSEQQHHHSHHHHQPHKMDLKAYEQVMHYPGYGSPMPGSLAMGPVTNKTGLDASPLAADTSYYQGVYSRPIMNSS
Transcription factor E2F1 (Homo sapiens), sequence (Q01094 whole entry, looked up): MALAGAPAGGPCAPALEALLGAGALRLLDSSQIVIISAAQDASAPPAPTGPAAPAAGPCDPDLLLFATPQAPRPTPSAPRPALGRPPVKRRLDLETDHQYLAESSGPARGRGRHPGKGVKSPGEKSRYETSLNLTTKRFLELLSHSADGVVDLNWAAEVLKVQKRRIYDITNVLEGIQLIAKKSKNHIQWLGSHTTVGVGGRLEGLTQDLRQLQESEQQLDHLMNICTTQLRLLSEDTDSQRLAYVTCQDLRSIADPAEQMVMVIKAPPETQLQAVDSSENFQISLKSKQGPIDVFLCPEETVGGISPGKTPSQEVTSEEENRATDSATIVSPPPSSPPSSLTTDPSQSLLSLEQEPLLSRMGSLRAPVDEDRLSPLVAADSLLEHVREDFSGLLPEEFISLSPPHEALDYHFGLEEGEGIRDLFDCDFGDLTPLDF
Androgen receptor (Homo sapiens), sequence (P10275 whole entry, looked up, the tested form may be a part): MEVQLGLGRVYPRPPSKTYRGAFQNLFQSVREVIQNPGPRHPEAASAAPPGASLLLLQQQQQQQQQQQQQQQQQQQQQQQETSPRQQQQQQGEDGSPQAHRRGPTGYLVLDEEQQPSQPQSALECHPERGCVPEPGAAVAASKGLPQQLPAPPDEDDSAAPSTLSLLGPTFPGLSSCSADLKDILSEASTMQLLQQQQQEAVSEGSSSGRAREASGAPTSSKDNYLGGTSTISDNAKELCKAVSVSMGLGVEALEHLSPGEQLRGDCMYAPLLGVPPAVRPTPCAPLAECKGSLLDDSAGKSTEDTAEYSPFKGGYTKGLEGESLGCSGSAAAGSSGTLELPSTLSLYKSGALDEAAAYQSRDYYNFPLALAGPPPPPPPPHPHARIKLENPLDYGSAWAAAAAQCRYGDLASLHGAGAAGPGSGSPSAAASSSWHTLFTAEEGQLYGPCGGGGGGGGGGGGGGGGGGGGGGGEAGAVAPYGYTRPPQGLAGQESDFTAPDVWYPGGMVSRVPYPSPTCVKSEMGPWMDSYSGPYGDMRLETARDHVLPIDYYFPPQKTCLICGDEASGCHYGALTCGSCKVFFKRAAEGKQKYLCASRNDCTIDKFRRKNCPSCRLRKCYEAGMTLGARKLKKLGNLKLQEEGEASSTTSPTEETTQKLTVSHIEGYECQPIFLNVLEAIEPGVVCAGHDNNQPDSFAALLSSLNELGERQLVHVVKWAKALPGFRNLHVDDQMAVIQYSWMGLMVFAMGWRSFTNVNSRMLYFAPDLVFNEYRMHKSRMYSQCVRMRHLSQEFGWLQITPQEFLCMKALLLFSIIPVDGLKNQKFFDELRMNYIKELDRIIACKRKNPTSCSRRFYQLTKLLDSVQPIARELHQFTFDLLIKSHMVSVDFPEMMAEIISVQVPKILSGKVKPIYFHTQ

O=[N+]([O-])c1ccc(Cl)cc1
not listed: [20]
inactive: all other assays above

COCc1c(C(C)C)nc(C(C)C)c(/C=C/[C@@H](O)C[C@@H](O)CC(=O)O)c1-c1ccc(F)cc1
inactive: [20]

O=S(=O)(O)OOS(=O)(=O)O
active: [18] 56.7 µM
not listed: [20]
inactive: all other assays above

C[N+](C)(C)CC(=O)O
not listed: [20]
inactive: all other assays above

CCOC(=O)COc1ccc(Cl)cc1Cl
not listed: [20]
inactive: all other assays above

C=CCc1ccc(OC(=O)Cc2ccccc2)c(OC)c1
active: [18] 8.28 µM
not listed: [20]
inactive: all other assays above

Cc1ccccc1CCl
not listed: [20]
inactive: all other assays above

C[N+](C)=CCl
not listed: [20]
inactive: all other assays above

O=C(O)COc1ccccc1
not listed: [20]
inactive: all other assays above

CCOC(=O)N(C)N=O
active: [18] 26.1 µM
not listed: [20]
inactive: all other assays above

O=c1c2ccccc2c(=O)c2c1cc(Cl)c1[nH]c3c([nH]c12)c(Cl)cc1c(=O)c2ccccc2c(=O)c13
active: [18] 11.2 µM
not listed: [20]
inactive: all other assays above
